# Tests used:
# Assay in all cases: DAPPL (digital affinity profiling via proximity ligation, sequencing); 10 mM Tris-HCl pH 7.5, 50 mM NaCl, 1 mM DTT, 4% glycerol, room temperature, 30 min; GST-TFs on glutathione beads, 16-mer random dsDNA library, 0.1% formaldehyde crosslink after washing; high values mean tight binding
# FEV = biological target: T1, FEV (Homo sapiens, UniProt Q99581 1-238); conditions: protein: recombinant; tags: N-terminal GST; dsDNA, one strand shown
# T1 sequence: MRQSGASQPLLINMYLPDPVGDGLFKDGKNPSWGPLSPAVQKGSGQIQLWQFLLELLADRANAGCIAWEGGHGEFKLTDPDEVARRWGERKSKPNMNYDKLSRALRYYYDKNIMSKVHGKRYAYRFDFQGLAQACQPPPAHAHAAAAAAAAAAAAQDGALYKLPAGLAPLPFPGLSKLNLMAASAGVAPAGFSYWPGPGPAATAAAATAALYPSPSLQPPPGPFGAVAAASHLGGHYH
# Outline: (§1)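 Human transcription factors were made in yeast as GST fusions, captured on glutathione beads and barcoded with DNA. With a tag-only sample included, the pool was incubated with 200 nmole of a random double-stranded 16-mer DNA library in Tris/NaCl/DTT/glycerol buffer at room temperature for 30 min, then crosslinked with 0.1% formaldehyde after washing, ligated by proximity, amplified and sequenced. For binding signal, each hexamer's read frequency for a factor is divided by its frequency for the tag-only sample.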
# ETV5 = ETV5 (Homo sapiens, UniProt P41161 1-510); conditions: protein: recombinant; tags: N-terminal GST; dsDNA, one strand shown
# Outline: as §1
# HSF1 = HSF1 (Homo sapiens, UniProt Q00613 1-529); conditions: protein: recombinant; tags: N-terminal GST; chain copies: 3; dsDNA, one strand shown
# Outline: as §1
# SPIC = biological target: T2, SPIC (Homo sapiens, UniProt Q8N5J4 1-248); conditions: protein: recombinant; tags: N-terminal GST; dsDNA, one strand shown
# T2 sequence: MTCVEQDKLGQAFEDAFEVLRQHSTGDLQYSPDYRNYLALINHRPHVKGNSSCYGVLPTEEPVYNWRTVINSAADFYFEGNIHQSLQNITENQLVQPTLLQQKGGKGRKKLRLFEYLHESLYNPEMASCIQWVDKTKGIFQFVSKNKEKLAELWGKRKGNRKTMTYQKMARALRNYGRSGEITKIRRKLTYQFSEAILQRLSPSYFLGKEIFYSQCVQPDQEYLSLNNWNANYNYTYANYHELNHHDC
# Outline: as §1
# ELF4 = ELF4 (Homo sapiens, UniProt Q99607 1-663); conditions: protein: recombinant; tags: N-terminal GST; dsDNA, one strand shown
# Outline: as §1
# ELK4 = biological target: T3, ELK4 (Homo sapiens, UniProt P28324-2 1-405); conditions: protein: recombinant; tags: N-terminal GST; dsDNA, one strand shown
# T3 sequence: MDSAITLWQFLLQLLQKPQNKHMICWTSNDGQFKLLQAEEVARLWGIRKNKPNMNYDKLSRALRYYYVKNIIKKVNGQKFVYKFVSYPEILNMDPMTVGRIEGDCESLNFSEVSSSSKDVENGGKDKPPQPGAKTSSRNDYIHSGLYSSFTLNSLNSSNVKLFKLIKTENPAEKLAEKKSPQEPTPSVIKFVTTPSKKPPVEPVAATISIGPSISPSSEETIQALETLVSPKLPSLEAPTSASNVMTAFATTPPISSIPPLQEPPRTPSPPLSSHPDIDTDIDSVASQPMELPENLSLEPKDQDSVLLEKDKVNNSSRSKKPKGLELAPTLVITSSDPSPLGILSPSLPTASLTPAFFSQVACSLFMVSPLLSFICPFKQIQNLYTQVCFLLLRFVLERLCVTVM
# Outline: as §1
# ETV2 = biological target: T4, ETV2 (Homo sapiens, UniProt O00321 1-342); conditions: protein: recombinant; tags: N-terminal GST; dsDNA, one strand shown
# T4 sequence: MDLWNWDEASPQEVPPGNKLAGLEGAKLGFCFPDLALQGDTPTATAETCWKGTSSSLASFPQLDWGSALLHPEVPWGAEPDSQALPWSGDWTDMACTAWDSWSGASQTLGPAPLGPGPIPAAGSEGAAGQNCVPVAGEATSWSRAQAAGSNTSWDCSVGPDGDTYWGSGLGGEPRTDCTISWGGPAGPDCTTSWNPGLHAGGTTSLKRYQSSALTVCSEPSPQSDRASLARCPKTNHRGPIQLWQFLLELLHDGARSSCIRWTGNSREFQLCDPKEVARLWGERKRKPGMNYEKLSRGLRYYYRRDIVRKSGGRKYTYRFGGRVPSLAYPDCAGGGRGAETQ
# Outline: as §1
# ELF3 = biological target: T5, ELF3 (Homo sapiens, UniProt P78545 1-371); conditions: protein: recombinant; tags: N-terminal GST; dsDNA, one strand shown
# T5 sequence: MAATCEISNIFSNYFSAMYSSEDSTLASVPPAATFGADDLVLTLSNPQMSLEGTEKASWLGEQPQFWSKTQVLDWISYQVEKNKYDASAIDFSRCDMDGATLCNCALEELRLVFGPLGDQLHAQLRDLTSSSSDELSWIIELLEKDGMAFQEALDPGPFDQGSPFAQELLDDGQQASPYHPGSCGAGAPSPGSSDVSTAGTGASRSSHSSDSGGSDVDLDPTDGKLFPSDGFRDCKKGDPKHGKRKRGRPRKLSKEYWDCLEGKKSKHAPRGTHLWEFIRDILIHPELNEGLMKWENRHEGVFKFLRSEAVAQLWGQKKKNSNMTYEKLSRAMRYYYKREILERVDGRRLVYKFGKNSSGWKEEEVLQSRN
# Outline: as §1
# CRX = CRX (Homo sapiens, UniProt O43186 1-299); conditions: protein: recombinant; tags: N-terminal GST; dsDNA, one strand shown
# Outline: as §1
# ETV1 = ETV1 (Homo sapiens, UniProt P50549 1-477); conditions: protein: recombinant; tags: N-terminal GST; dsDNA, one strand shown
# Outline: as §1
# ERF = biological target: T6, ERF (Homo sapiens, UniProt P50548 1-548); conditions: protein: recombinant; tags: N-terminal GST; dsDNA, one strand shown
# T6 sequence: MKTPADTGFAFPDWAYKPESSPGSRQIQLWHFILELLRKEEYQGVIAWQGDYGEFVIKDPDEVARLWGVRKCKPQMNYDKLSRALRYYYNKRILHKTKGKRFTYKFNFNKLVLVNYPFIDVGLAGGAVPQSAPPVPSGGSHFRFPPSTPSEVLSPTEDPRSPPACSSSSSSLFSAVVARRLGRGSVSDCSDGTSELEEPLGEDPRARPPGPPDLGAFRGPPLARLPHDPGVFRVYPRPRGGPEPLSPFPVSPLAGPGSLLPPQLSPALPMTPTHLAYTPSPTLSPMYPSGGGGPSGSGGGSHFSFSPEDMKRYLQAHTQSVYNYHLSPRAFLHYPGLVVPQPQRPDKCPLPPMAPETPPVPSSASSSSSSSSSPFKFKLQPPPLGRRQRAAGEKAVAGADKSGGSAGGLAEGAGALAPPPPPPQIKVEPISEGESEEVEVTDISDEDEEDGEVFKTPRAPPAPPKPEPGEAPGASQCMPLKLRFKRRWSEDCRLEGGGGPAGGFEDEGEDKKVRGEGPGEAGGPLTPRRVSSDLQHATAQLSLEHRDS
# Outline: as §1
# ETV3L = biological target: T7, ETV3L (Homo sapiens, UniProt Q6ZN32 1-361); conditions: protein: recombinant; tags: N-terminal GST; dsDNA, one strand shown
# T7 sequence: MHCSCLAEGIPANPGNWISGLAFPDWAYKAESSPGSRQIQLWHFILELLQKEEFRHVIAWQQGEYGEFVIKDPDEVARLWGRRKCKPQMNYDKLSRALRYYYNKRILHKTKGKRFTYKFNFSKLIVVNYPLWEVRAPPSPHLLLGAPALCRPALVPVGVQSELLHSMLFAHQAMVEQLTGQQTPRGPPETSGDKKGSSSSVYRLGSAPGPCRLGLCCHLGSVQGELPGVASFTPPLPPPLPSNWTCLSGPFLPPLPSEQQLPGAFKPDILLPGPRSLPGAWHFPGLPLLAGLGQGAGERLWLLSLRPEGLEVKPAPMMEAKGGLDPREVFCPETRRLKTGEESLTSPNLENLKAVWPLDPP
# Outline: as §1
# ETS2 = biological target: T8, ETS2 (Homo sapiens, UniProt P15036 1-469); conditions: protein: recombinant; tags: N-terminal GST; dsDNA, one strand shown
# T8 sequence: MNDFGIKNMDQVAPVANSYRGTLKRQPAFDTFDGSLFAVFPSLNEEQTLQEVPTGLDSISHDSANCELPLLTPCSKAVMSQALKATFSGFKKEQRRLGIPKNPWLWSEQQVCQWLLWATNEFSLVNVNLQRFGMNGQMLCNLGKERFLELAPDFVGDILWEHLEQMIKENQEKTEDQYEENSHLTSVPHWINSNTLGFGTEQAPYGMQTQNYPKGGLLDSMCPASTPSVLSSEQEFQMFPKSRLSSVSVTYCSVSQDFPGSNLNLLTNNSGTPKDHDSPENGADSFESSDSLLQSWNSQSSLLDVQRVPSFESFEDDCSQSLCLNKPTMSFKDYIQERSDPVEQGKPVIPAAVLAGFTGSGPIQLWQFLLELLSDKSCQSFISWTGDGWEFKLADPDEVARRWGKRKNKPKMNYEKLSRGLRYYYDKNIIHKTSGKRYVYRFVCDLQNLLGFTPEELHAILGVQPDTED
# Outline: as §1
# SPDEF = biological target: T9, SPDEF (Homo sapiens, UniProt O95238 1-335); conditions: protein: recombinant; tags: N-terminal GST; dsDNA, one strand shown
# T9 sequence: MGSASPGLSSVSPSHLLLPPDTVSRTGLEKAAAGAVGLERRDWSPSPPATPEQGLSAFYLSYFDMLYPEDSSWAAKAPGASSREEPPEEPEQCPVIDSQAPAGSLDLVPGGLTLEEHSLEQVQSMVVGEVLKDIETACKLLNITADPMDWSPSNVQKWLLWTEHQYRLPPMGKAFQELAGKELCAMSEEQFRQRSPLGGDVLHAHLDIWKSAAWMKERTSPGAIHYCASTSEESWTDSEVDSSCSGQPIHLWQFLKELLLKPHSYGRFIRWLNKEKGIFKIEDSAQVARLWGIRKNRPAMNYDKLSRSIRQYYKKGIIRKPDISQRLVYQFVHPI
# Outline: as §1
# ETV7 = biological target: T10, ETV7 (Homo sapiens, UniProt Q9Y603 1-341); conditions: protein: recombinant; tags: N-terminal GST; dsDNA, one strand shown
# T10 sequence: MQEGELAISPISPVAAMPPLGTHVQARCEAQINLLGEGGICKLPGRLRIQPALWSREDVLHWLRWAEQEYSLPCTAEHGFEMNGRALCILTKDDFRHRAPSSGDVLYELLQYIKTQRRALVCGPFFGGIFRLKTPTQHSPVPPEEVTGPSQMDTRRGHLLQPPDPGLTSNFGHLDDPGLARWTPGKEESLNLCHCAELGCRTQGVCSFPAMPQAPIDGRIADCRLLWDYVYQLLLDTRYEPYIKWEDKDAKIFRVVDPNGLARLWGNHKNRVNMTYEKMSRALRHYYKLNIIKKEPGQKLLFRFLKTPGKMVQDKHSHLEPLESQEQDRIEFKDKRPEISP
# Outline: as §1
# ELF5 = biological target: T11, ELF5 (Homo sapiens, UniProt Q9UKW6-2 1-255); conditions: protein: recombinant; tags: N-terminal GST; dsDNA, one strand shown
# T11 sequence: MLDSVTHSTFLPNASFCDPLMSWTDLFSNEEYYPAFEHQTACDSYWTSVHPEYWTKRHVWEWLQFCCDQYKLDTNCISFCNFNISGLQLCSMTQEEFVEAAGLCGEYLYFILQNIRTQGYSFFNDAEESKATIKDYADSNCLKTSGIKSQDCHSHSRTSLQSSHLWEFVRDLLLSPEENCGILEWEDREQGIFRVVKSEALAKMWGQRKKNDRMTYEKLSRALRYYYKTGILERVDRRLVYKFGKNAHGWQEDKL
# Outline: as §1
# ETV3 = biological target: T12, ETV3 (Homo sapiens, UniProt P41162-2 1-143); conditions: protein: recombinant; tags: N-terminal GST; dsDNA, one strand shown
# T12 sequence: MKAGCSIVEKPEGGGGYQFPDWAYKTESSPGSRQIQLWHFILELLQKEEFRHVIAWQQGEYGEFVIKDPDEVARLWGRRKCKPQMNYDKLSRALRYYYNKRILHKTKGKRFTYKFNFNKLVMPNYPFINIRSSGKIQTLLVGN
# Outline: as §1
# ETV6 = ETV6 (Homo sapiens, UniProt P41212 1-452); conditions: protein: recombinant; tags: N-terminal GST; dsDNA, one strand shown
# Outline: as §1
# Sequence of CRX (O43186 whole entry): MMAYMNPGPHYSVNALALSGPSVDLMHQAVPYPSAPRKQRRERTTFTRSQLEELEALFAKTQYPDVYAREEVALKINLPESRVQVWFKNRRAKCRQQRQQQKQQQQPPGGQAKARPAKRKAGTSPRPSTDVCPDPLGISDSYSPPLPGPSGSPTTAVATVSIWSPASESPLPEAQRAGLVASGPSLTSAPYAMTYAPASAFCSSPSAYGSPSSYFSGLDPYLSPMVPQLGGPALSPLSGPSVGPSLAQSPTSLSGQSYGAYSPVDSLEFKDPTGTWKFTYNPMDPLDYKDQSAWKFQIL
# Sequence of ELF4 (Q99607 whole entry): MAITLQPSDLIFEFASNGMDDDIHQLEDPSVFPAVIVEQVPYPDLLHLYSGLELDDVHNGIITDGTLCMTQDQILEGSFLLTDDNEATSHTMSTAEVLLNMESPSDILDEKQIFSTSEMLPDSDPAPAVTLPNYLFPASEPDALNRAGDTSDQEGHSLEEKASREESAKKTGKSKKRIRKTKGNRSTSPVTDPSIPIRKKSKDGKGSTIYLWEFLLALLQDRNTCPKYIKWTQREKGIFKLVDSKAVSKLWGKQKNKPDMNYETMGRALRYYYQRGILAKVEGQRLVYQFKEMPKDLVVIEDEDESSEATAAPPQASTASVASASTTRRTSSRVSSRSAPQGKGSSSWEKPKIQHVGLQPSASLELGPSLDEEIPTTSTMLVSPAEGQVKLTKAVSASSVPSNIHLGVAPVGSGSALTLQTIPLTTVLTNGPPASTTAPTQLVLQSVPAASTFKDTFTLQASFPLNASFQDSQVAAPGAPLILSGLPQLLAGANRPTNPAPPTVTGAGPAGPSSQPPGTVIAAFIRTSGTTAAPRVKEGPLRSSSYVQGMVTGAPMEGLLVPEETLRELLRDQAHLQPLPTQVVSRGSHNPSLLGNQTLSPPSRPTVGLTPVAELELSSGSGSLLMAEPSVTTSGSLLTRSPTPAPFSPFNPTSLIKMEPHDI
# Sequence of HSF1 (Q00613 whole entry): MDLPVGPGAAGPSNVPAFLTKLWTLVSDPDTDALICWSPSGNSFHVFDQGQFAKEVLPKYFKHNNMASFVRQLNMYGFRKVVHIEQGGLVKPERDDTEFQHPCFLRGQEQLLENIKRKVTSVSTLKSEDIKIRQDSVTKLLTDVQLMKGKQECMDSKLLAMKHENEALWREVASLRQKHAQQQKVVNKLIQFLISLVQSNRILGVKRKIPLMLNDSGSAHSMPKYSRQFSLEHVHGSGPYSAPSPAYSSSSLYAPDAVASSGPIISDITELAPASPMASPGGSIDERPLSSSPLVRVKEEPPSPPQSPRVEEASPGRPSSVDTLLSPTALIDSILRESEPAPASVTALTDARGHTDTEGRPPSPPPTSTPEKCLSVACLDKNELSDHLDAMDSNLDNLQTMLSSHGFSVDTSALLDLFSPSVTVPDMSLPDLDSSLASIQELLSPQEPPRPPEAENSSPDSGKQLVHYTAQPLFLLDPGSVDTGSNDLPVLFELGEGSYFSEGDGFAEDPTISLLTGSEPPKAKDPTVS
# Sequence of ETV1 (P50549 whole entry): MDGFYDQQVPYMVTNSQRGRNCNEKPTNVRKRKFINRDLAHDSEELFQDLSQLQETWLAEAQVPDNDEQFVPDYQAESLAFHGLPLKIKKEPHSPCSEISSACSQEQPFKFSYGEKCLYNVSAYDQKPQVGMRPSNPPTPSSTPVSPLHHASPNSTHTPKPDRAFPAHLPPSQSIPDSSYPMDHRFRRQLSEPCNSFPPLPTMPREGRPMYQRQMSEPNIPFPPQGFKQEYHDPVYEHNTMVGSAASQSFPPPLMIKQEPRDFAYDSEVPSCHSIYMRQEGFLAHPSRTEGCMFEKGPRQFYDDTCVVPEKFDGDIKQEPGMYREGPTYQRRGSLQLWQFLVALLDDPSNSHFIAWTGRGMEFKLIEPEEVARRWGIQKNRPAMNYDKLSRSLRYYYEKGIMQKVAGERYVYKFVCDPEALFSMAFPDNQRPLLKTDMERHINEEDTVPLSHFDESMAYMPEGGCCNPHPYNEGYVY
# Sequence of ETV5 (P41161 whole entry): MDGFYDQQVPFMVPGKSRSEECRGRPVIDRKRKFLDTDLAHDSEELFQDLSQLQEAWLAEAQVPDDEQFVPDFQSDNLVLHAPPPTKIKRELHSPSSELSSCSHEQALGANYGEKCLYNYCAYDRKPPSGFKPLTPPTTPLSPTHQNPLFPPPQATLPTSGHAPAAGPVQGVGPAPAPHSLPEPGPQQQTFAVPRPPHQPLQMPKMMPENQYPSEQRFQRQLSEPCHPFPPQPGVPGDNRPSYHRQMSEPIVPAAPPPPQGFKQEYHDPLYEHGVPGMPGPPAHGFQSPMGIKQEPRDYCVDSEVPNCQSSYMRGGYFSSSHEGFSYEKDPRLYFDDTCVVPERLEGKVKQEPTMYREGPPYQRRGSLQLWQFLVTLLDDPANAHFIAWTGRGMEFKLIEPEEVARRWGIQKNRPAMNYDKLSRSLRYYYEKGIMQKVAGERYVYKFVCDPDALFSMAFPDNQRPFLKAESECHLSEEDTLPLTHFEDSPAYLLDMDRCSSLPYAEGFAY
# Sequence of ETV6 (P41212 whole entry): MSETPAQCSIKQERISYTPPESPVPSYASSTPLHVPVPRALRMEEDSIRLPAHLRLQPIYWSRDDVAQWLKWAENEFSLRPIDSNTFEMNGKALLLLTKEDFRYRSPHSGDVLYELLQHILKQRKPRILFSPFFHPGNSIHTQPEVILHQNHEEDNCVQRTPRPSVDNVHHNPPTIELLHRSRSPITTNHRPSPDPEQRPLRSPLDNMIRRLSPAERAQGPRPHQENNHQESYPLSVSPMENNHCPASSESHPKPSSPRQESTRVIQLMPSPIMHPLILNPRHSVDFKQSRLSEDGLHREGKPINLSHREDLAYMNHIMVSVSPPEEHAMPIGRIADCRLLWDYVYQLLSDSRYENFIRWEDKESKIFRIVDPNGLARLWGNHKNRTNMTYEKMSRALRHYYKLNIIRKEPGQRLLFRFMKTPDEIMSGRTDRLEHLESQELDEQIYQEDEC
sequence,measurement,setting,value
TGATGG,binding signal,FEV,"1.16 fold enrichment (6-mer frequency, TF over GST control)"
same,binding signal,ETV5,"1.34 fold enrichment (6-mer frequency, TF over GST control)"
same,binding signal,HSF1,"1.26 fold enrichment (6-mer frequency, TF over GST control)"
same,binding signal,SPIC,"1.51 fold enrichment (6-mer frequency, TF over GST control)"
same,binding signal,ELF4,"1.29 fold enrichment (6-mer frequency, TF over GST control)"
same,binding signal,ELK4,"1.33 fold enrichment (6-mer frequency, TF over GST control)"
same,binding signal,ETV2,"1.29 fold enrichment (6-mer frequency, TF over GST control)"
same,binding signal,ELF3,"1.32 fold enrichment (6-mer frequency, TF over GST control)"
same,binding signal,CRX,"1.1 fold enrichment (6-mer frequency, TF over GST control)"
same,binding signal,ETV1,"1.32 fold enrichment (6-mer frequency, TF over GST control)"
same,binding signal,ERF,"1.27 fold enrichment (6-mer frequency, TF over GST control)"
same,binding signal,ETV3L,"1.16 fold enrichment (6-mer frequency, TF over GST control)"
same,binding signal,ETS2,"1.22 fold enrichment (6-mer frequency, TF over GST control)"
same,binding signal,SPDEF,"1.09 fold enrichment (6-mer frequency, TF over GST control)"
same,binding signal,ETV7,"1.24 fold enrichment (6-mer frequency, TF over GST control)"
same,binding signal,ELF5,"1.26 fold enrichment (6-mer frequency, TF over GST control)"
same,binding signal,ETV3,"1.2 fold enrichment (6-mer frequency, TF over GST control)"
same,binding signal,ETV6,"1.21 fold enrichment (6-mer frequency, TF over GST control)"

# From PMC7862700, “An all-to-all approach to the identification of sequence-specific readers for epigenetic DNA modifications on cytosine”
